High-throughput results (PubChem BioAssay)
In the library only some 9.3% were active in any assay of this set; here they are far more common.
NPC1 prom act – activators of NPC1 promoter; Huh7 NPC1 promoter luciferase reporter, 24 h; Potency, µM (highest dose often 9.22 µM), inactives show at the top dose activation, actives largely listed as activators; actives 2.4% (n = 320,000); further: % of control where 0% means no effect; nearly all actives have a fitted effect of over 60% in size
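Cells: Huh7 expressing luciferase under the NPC1 promoter, 1500/well. Seeded 2 h, compound added, incubated 24 h at 37 °C. Luciferase reagent, 10 min ambient, then luminescence.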
SMN2 splice up – increases expression of the SMN2 splice variant; HEK293 SMN2-luciferase splicing reporter, luminescence, 30-36 h; actives 2.8% (n = 210,000); Potency, µM (top dose mostly 46.1 µM), for the others: at the highest dose activity change, positive = activation, usual class: activators; further: % of control where 0% means no effect; nearly all actives have a fitted effect of over 55% in size
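HEK293 cells carry an SMN2 minigene-luciferase reporter in which exon 7 inclusion puts luciferase in frame. Cells were seeded at 2000 cells/well, attached for 10-12 hours, then exposed to compounds for 30-36 hours at 37C before ONE-Glo luminescence.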
Rab9 promoter act – activators of Rab9 promoter; Huh7 Rab9 promoter-luciferase reporter, luminescence, 24 h; Potency, µM (doses to about 9.22 µM), inactives show at the highest dose activation, negative = inhibition, usual class: activators; actives 2.8% (n = 320,000); AID 485297; further: % of control where 0% means no effect; nearly all actives have a fitted effect of over 60% in size
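Measured in stably transfected Huh7 cells bearing a Rab9 promoter–luciferase construct: 24 h compound treatment at 37 °C, followed by luminescence detection.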
ELG1 DNA repair – inhibitors of ELG1-dependent DNA repair in HEK293T cells. HEK293T ELG1-luciferase reporter, luminescence, 16 h; DNA damage induced by 5-fluorouridine. Potency, µM (titrated, usually from 46.1 µM), without a hit: top-dose activity change, negative = inhibition, most hits filed as inhibitors. actives 2.3% (n = 330,000); further: on the % scale 0 is the no-effect control and ±100 the full control effect; nearly all actives have a fitted effect of over 55% in size
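Cells (2,000 per well) received 5-fluorouridine plus test compound or DMSO and were incubated 16 hr at 37 °C, 5% CO2. Luciferase activity was read by luminescence 30 min after ONE-Glo addition; signal suppression marked inhibition of damage-induced ELG1 function.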
ELG1 genotox – inducers of genotoxicity in HEK293T ELG1-luciferase cells | HEK293T ELG1-luciferase reporter, luminescence, 16 h | Potency, µM (highest dose often 46 µM), inactives show top-dose activity change, positive = activation, actives largely listed as activators | actives 1.3% (n = 330,000); further: % of control where 0% means no effect; nearly all actives have a fitted effect of over 60% in size
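Screening used a luciferase reporter fused to human ELG1 in HEK293T cells. Luminescence was read on a CCD plate imager after 16 hr exposure and 30 min ONE-Glo incubation.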
FLuc counter – counter-screen for miR-21 project: firefly luciferase inhibitors or activators; purified FLuc, Km substrates, luminescence inhibition; Potency, µM (top dose mostly 57.5 µM), for the others: at the top dose activity change, negative = inhibition, actives largely listed as inhibitors; actives 6.9% (n = 360,000); AID 588342;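 further: plate controls were vehicle for no effect and reference inhibitor for full effect; nearly all actives have a fitted effect of over 55% in size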
Target sequence (P08659 whole entry, looked up): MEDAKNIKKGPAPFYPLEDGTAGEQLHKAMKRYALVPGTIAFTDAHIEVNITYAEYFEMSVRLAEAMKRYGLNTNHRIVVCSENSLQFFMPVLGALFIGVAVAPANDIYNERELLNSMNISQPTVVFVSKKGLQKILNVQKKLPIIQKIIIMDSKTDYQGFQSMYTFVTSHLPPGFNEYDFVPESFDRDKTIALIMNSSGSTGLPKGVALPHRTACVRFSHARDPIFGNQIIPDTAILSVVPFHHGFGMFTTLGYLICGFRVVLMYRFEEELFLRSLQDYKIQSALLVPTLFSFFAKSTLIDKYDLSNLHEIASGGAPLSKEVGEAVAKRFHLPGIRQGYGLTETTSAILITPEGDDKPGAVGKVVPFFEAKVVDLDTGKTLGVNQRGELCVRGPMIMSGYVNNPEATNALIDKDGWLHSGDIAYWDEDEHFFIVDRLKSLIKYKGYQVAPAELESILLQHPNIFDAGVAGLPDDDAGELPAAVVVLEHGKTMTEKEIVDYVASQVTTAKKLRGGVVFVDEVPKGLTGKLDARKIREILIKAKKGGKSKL
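Biochemical qHTS of compounds, final roughly 60 µM downward over six points, against 10 nM purified firefly luciferase using Km concentrations of substrates (10 uM D-luciferin, 10 uM ATP) in Tris acetate pH 7.5 buffer; luminescence output.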
* marks the source's active call; other numbers are inactive results; ? = inconclusive; · = no result given; [ ] = dose if it differs, or a comment. The call rests on the fitted dose curve; in most records, active means well fitted curve in the direction sought with a large enough effect; inconclusive means small, poorly fitted or top-dose-only effect, or another doubt; inactive means no such curve, though single readings can be large; an effect the other way counts as inactive or inconclusive. Potency means the concentration at half of the fitted maximal effect.

SMILES	NPC1 prom act	SMN2 splice up	Rab9 promoter act	ELG1 DNA repair	ELG1 genotox	FLuc counter
Cc1nc(NCc2ccco2)c2c(C)c(C)sc2n1	-16.8%	3.16µM*	-15.9%	9.2µM*	-26.9%	0.5%
Cc1cc(C(=O)NN=C(CCC(=O)O)c2cccs2)c(C)o1	·	·	·	0.0%	0.6%	·
COc1ccc(S(=O)(=O)NCCS(=O)(=O)N2CCN(c3ccccc3F)CC2)cc1	·	·	·	·	·	-14.6%
CSc1cccc2sc(NC(=O)C3=COCCO3)nc12	19.9%	·	27.9%	?	13.3%	-14.4%
Cc1cc(NC(=O)c2cccc(Cl)c2)n[nH]1	2.82µM*	·	2.51µM*	?	?	19µM*
O=C(Nc1ccc(-c2cn3ccccc3n2)cc1)c1ccco1	2.82µM*	11.2µM*	3.16µM*	?	?	2.39µM*
C#Cc1ccc([C@@H]2C=C(C(=O)N3CCOCC3)O[C@H](OCCCCO)C2)cc1	-3.3%	·	1.1%	12.7%	8.8%	3.6%
Cc1ccc2c(c1)sc(=NC(=O)c1cccs1)n2C	3.55µM*	16.0%	3.55µM*	?	0.517µM*	0.151µM*
CC(=O)COC(=O)c1cc(-c2ccc(C)cc2)nc2ccccc12	15.9%	·	24.0%	?	6.2%	16.9µM*
CCn1cc(C(=O)NCc2ccccc2Cl)c(=O)c2cc(S(=O)(=O)N3CCCCCC3)ccc21	·	-5.4%	·	·	·	?
COc1cccc(-c2sc3ccccc3c2-c2ccc(OCCN(C)C)cc2)c1	·	·	·	?	-10.4%	·
NC(=O)C1CCN(c2nc(-c3cc4ccccc4o3)cs2)CC1	?	·	?	?	4.2%	10.7µM*
O=C(O)c1cnn(-c2ccccc2)c1C(F)(F)F	-2.5%	10.9%	-7.7%	-6.5%	0.9%	?
Cc1cc(C)cc(NC(=S)/N=C(\N)Nc2nc(C)c3ccccc3n2)c1	-8.1%	-66.2%	-17.7%	18.4µM*	-5.2%	-2.3%
c1ccc(-c2nnc(-c3ccco3)o2)cc1	3.16µM*	·	3.16µM*	?	2.06µM*	21.3µM*
O=C(OCc1nnc(-c2ccccc2)o1)c1ccc(CO)cc1	-5.2%	6.9%	0.3%	12.1%	1.5%	-1.6%
CC(=O)Nc1ccc(NC(=O)Cn2cnc3c(cnn3C(C)(C)C)c2=O)cc1	11.1%	-8.4%	-2.4%	?	23.6%	-5.3%
COc1ccccc1NC(=O)c1cc2ccc3cccnc3c2[nH]1	·	·	·	·	·	2.69µM*
Cc1ccc(CNC(=O)c2nnn(CC(=O)Nc3cccc(C)c3C)c2N)cc1	-4.9%	·	-8.7%	?	7.7%[9.26 µM]	-1.4%
COc1cccc(/C=C2/SC(=S)N(CC(=O)NNC(=O)c3ccccc3OC)C2=O)c1	-1.9%	·	-0.4%	-0.6%	2.9%	13.5µM*
CCOc1ccc2nc(N3CCCC(C(=O)NC4CCCC4)C3)sc2c1 (configuration not stated)	?	·	?	10.2%	-6.4%	3.01µM*
Cc1ccc(-c2cn3nc(N4CCCC(C(=O)NCc5ccc(F)cc5)C4)sc3n2)cc1 (configuration not stated)	·	·	·	·	·	8.49µM*
Cc1ccc(NC(=O)CN2CCCN(Cc3ccccc3Cl)S2(=O)=O)c(C)c1	·	·	·	·	·	-13.6%
Fc1cccc(CSc2ccc(-c3ccco3)nn2)c1	?	?	?	?	?	12µM*
Cc1cc(-c2nc(-c3ccncc3)no2)ccc1[N+](=O)[O-]	2.24µM*	·	3.98µM*	?	?	4.78µM*
SMILES	NPC1 prom act	SMN2 splice up	Rab9 promoter act	ELG1 DNA repair	ELG1 genotox	FLuc counter
O=C(Nc1cccc2cccnc12)c1ccc(F)cc1	·	·	·	·	·	15.1µM*
CCOC(=O)c1cnc(SCC(C)C)nc1N	3.16µM*	14.1µM*	2.51µM*	?	?	6.75µM*
CN(C)S(=O)(=O)c1cccc(NC(=O)c2ccc(N3CCOCC3)c([N+](=O)[O-])c2)c1	-5.2%	-8.2%	-7.9%	18.4µM*	-9.1%	?
COc1ccc2occ(C(C)=O)c2c1	1.6%	-19.0%	-1.3%[1.84 µM]	2.2%	-1.3%	-2.2%
Cc1ccc(-c2nnc(NC(=O)C3=COCCO3)o2)c(C)c1	18.7%	·	11.2%	?	7.9%	15.1µM*
COc1ccc(CNC(=O)c2cc3ccccn3n2)cc1OC	·	·	·	·	·	-3.9%
O=C(NCCc1ccc(Cl)cc1)Nc1cccc(Cl)c1	-0.3%	-21.6%	-1.2%	2.1%	-10.8%	?
CC1CCN(C(=O)C(C)Sc2nc(-c3ccccc3)cc(C(F)(F)F)n2)CC1 (configuration not stated)	-4.9%	-19.6%	-2.0%	?	-10.6%	-7.2%
COc1cc(OC)cc(-c2nc(-c3cccs3)no2)c1	?	26.1%	?	?	-8.7%	10.7µM*
O=C(COC(=O)c1cccc(O)c1)Nc1nnc(-c2ccccc2)o1	0.0%	·	-2.0%	8.6%	2.5%	-19.0%
O=C(OC1CCOC1=O)c1cc(-c2ccccc2)nc2ccccc12 (configuration not stated)	-2.9%	5.9%	-4.0%	?	-2.7%	?
O=c1c(-c2ccccc2)c[nH]n1-c1cccc([N+](=O)[O-])c1	?	·	?	?	17.9%	15.1µM*
O=C(Cc1cccs1)Nc1nc(-c2ccccc2)cs1	13.5%	-30.7%	1.1%	-12.7%	9.6%	15.1µM*
N#CC1=C(SCC(=O)NC23CC4CC(CC(C4)C2)C3)NC(=O)C(C#N)C12CCCCC2 (configuration not stated)	-3.6%	-67.9%	-2.1%	13µM*	-11.6%	-1.2%
